Only some compounds are listed: those with a hit (about 1.6% of all), similar ones and a draw of the others.
eIF4E 4G PPI: blocks eIF4E binding to eIF4G. P63073+Q04637. TR-FRET eIF4E-eIF4GI(517-606) binding, 2 h. inhibition, % at 21.7 µM. 220,000 tested, 0.37% active. AID 782;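 active means inhibition above about 30%, limit read from the data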;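 further: 0% = full FRET control wells and 100% = background wells lacking eIF4GI fragment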
MLLE-PAM2 inh: blocks PAM2 peptide binding to the PABP1 MLLE domain | P11940 | GST-MLLE / FITC-PAM2 fluorescence polarization | inhibition, % at 20 µM | 360,000 tested, 0.36% active | AID 588489; in the data active means inhibition above about 35%, passing the limit was not always enough;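 further: plate controls were DMSO wells with GST-MLLE for no effect and wells lacking GST-MLLE protein for full effect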
eIF4H FP inh: inhibitors of RNA binding by human eIF4H; 290,000 tested, 0.94% active; AID 2012; Q15056; eIF4H fluorescence polarization binding assay; inhibition, % at 35 µM;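 further: calls also rest on retests at 20 µM and on dose response follow-up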
PERK inh: blocks human PERK kinase | CHO PERK-DD fusion, SEAP luminescence translation reporter | 220,000 tested, 0.17% active | inhibition, % at 5.6 µM;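 active means inhibition above the mean inhibition of all tested compounds plus 3 SD, set separately per screening campaign, cut at about 2.9% in these data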;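 further: PERK kinase domain activated by AP20187 dimerizer at 100 nM; 0% = DMSO with dimerizer and 100% = rapamycin at 8.4 µM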
Target sequence (Q9NZJ5 whole entry, looked up, the tested form may be a part): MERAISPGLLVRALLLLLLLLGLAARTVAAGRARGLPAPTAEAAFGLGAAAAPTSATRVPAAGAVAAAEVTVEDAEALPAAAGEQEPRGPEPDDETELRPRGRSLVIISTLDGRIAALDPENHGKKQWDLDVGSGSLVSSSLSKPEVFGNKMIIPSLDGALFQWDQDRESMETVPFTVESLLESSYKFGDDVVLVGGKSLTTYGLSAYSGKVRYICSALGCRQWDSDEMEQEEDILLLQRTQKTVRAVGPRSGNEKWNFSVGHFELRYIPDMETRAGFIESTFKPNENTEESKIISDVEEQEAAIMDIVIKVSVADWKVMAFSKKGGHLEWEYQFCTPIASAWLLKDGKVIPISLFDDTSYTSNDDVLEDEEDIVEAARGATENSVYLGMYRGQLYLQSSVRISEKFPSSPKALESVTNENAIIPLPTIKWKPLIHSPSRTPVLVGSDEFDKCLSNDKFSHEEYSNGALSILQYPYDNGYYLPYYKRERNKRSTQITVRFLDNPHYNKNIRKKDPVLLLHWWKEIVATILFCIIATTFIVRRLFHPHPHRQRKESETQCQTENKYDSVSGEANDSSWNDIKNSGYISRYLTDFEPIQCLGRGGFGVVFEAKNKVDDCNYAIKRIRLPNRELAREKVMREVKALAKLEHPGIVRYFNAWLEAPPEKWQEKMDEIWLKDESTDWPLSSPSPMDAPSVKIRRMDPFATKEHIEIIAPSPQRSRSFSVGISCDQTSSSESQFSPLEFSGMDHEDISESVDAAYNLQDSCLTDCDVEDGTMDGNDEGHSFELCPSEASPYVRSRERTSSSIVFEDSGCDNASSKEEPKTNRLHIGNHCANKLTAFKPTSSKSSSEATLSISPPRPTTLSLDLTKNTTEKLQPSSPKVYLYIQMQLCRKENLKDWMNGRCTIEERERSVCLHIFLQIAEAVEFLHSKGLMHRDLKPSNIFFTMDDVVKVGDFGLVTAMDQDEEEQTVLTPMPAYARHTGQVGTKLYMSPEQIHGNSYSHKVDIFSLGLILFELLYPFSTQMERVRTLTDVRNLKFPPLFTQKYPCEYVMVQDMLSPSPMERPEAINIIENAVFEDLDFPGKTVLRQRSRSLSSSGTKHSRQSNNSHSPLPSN
PABP FP inh: blocks human PABP binding to poly(A) RNA | P11940 | fluorescence polarization | inhibition, % at 35 µM | 290,000 tested, 1% active | AID 2014;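 further: calls also rest on retests at 20 µM and on dose response follow-up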
An asterisk follows results filed as active; ? = inconclusive; . = no result shown; + = active, no number. Unless noted, how the calls were made is not given here.

SMILES	eIF4E 4G PPI	MLLE-PAM2 inh	eIF4H FP inh	PERK inh	PABP FP inh
Cc1cc(/C=C2\C(=O)NC(=O)N(c3ccc(Cl)cc3)C2=O)c(C)n1-c1cccc(C(=O)O)c1	.	-11.4	?	.	41.6*
Nc1ccc2c3c(cccc13)CC2	.	92.8	70.0*	1.6	36.2*
Cc1cccc(OCCn2cccc2/C=C2/C(=O)NC(=O)N(Cc3ccco3)C2=O)c1	8.6	-27.3	52.7*	-0.3	45.2*
COC(=O)C1=C(c2c(C)noc2C)C[C@@H]2CC[C@H]1N2C(=O)NCc1ccc(F)cc1	.	-3.8	.	.	.
C/C(=N\N1CCCCCC1)c1c(O)n(C2CCCCC2)c(=O)[nH]c1=O	44.7*	0.6	5.0	-2.3	-9.3
O=C1NC(=O)N(Cc2ccco2)C(=O)/C1=C/c1ccc(-c2cccc([N+](=O)[O-])c2)o1	6.5	-0.2	78.2*	0.8	+
Cn1c(O)c(C(c2ccncc2)c2c(O)n(C)c(=S)n(C)c2=O)c(=O)n(C)c1=S	4.0	-2.3	-4.3	1.8	10.5
O=c1[nH]c(=O)n(-c2ccccc2)c(O)c1N=Nc1ccc(Br)cc1	-3.8	-1.3	2.1*	-1.2	85.3
Cc1cnc[nH]1	.	2.1	.	.	.
CN=C(SCC(=O)c1cccc(Cl)c1)c1c(O)n(C)c(=O)n(C)c1=O	-4.1	22.1	6.6	-0.1	2.4
C=CCN1C(=O)NC(=O)/C(=C/c2cnc(SC)nc2)C1=O	5.0	17.9	4.3	0.6	12.4
CN[C@@H]1C[C@@H](c2ccc(Cl)c(Cl)c2)c2ccccc21	98.9*	.	8.0	0.3	-8.8
O=C1NC(=O)N(CCc2ccc(F)cc2)C(=O)/C1=C/c1ccco1	18.1	-30.0	98.5	1.8	13.7
CC12CC[C@H]3[C@@H](CCC4(O)C[C@H](O)CCC34/C=N/NC(=O)c3ccccc3F)C1(O)CCC2C1=CC(=O)OC1 (some centres undefined)	2.5	9.2	-11.8	1.2	-4.5
Cc1ccccc1N1C(=O)NC(=O)/C(=C\c2ccc3c(c2)CCCN3Cc2ccccc2)C1=O	0.6	64.9	43.0	0.7	-3.9
CC12CC[C@H]3[C@@H](CCC4(O)C[C@H](O)CCC34/C=N/NC(=O)c3ccc(O)cc3)C1(O)CCC2C1=CC(=O)OC1 (some centres undefined)	-4.3	-0.4	2.3	2.9*	3.6
O=C1NC(=O)N(Cc2ccco2)C(=O)/C1=C\c1cccn1CCOc1ccc(Cl)cc1	0.5	-20.8	?	1.0	-1.2
COC(=O)C1=C(c2c(C)noc2C)C[C@@H]2CC[C@H]1N2C(=O)NCCNC(C)=O	.	-9.7	.	.	.
CC1=C2[C@H]3OC(=O)[C@@H](C)[C@@H]3CC[C@@]2(C)C=CC1=O	.	2.4	.	.	.
CCC1(OC(=O)CN)C(=O)OCc2c1cc1n(c2=O)Cc2cc3ccccc3nc2-1 (centres undefined)	0.0	0.4	6.1	4.9*	-3.7
O=c1[nH]c(=O)n(-c2ccc(Br)cc2)c(O)c1C=NCCN1CCCCC1	92.8*	-32.8	-6.2	1.5	-10.5
Brc1ccc2c(c1)CN(CC1CCCCC1)Cc1cnnn1-2	.	-13.0	.	.	.
O=C1/C(=C\c2cc3c(cc2Br)OCO3)N2CCC1CC2	3.3	17.5	70.2*	0.7	5.0*
Cn1c(O)c(C(c2ccccn2)c2c(O)n(C)c(=S)n(C)c2=O)c(=O)n(C)c1=S	-8.5	13.8	57.0*	1.2	30.7
O=C1NC(=S)NC(=O)C1=Cc1ccc2c(c1)CCN2CCCCl	24.7	-23.1	68.4*	1.3	40.5*
SMILES	eIF4E 4G PPI	MLLE-PAM2 inh	eIF4H FP inh	PERK inh	PABP FP inh
CN(C)c1ccc(/C=C2\C(=O)NC(=O)N(CCc3ccc(F)cc3)C2=O)cc1	2.8	-116.1	110.7*	-0.4	50.5*
Cc1ccc(/C=C2/C(=O)NC(=O)N(CCc3ccc(F)cc3)C2=O)o1	-1.3	-30.3	?	0.5	11.8*
N#CCCn1cc(C(=O)Nc2ccccc2Br)c(-c2ccc3c(c2)OCCO3)n1	1.1	-9.0	+	-0.9	119.8
CC=C(CC)C1(CC)C(=O)NC(=S)NC1=O	.	8.3	.	.	.
COc1cc2c(cc1OC)-c1c3c(cc4c1[C@@H](C2)N(C)CC4)OCO3	6.3	-33.3	15.8	-1.2	-2.5
C=CCN1C(=O)NC(=O)/C(=C/c2cc3c4c(c2)CCCN4CCC3)C1=O	12.3	-128.6	76.6*	1.2	-3.6
COc1cc(N2C(=O)CC(=O)NC2=O)cc(OC)c1OC	.	9.7	46.3	.	13.1
O=C(Cn1c(NCCCl)nc2ccccc21)c1ccc(Br)cc1	.	-0.2	.	.	.
O=[N+]([O-])c1cccc(NP(=O)(Oc2ccccc2)Oc2ccccc2)c1	.	1.6	-3.1	.	10.1
NC(=O)c1ccc(C(=O)Nc2ccc([As](=O)(O)O)cc2)cc1	90.4*	.	4.7	-0.5	12.1
CC12CC[C@H]3[C@@H](CCC4(O)C[C@H](O)CCC34/C=N/NC(=O)c3ccccc3O)C1(O)CCC2C1=CC(=O)OC1 (some centres undefined)	13.7	8.5	1.4	3.1*	4.1
CC[C@@]1(O)C(=O)OCc2c1cc1n(c2=O)Cc2cc3ccccc3nc2-1	-0.8	.	-4.2	6.0*	5.6
CCCCCc1cc(O)c2c3c(c(=O)oc2c1)CN(C)CC3	2.2	-3.2	-5.6	0.7	-15.4
CCOc1ccc(-n2c(O)c(C=NCCN3CCNCC3)c(=O)[nH]c2=O)cc1	3.2	0.6	+	0.2	59.8*
O=[As](O)(O)c1ccc(N=Nc2ccc(O)cc2)cc1	0.8	8.6	-0.7	1.7	7.2
COC(=O)C1=C(c2ccc(OC(F)(F)F)cc2)C[C@@H]2CC[C@H]1N2C(=O)NCCOc1ccc(OC)cc1	.	12.5	.	.	.
CC(C)(C)C(=O)N1Cc2cc(N3CCOCC3)ccc2-n2nncc2C1	.	-7.5	.	.	.
COc1cc2c(cc1O)C[C@H]1NCCc3cc4c(c-2c31)OCO4	4.9	-6.1	64.4*	-0.5	2.0*
COC(=O)C1=C(c2cccc(C#N)c2)C[C@@H]2CC[C@H]1N2C(=O)NC1Cc2ccccc2C1	.	13.1	.	.	.
O=C1C(Cl)=CC(=Nc2ccc(O)cc2)C=C1Cl	.	45.6*	.	.	.
CN(C(=O)COC(=O)c1cn(C)c2ccccc12)C1CCCCC1	.	-9.6	.	.	.
FC(F)=C(F)CCSc1ncn[nH]1	-2.4	17.9	24.1	0.5	36.4
CC[C@@]1(O)C(=O)OCc2c1cc1n(c2=O)Cc2cc3c(NC(=O)CN)cccc3nc2-1	5.4	-11.8	32.2	0.9	20.6
CN(C)c1ccc(C(=O)N/N=C/C23CC[C@@H](O)CC2(O)CC[C@@H]2[C@@H]3CCC3(C)C(C4=CC(=O)OC4)CCC23O)cc1 (some centres undefined)	-7.9	-4.7	4.7	-0.2	-2.1
CC(=O)Nc1ccc([As](=O)(O)c2ccc([N+](=O)[O-])cc2)cc1	2.0	16.8	8.6	0.8	-2.2
C=CCn1c(O)c(/C(C)=N/N2CCCCCC2)c(=O)[nH]c1=O	0.7	5.7	-3.8	-2.2	4.1
NCCc1ccc(S(N)(=O)=O)cc1	2.4	-2.3	+	1.0	79.4*
Cn1ccnc1P(=S)(c1nccn1C)N1CCOCC1	5.7	37.2*	-11.4	1.8	-6.2

Screens as filed in PubChem BioAssay.
